{"source": "PubChem BioAssay (NCI)", "note": "The panel holds about 79,000 compounds, 15% with a hit somewhere; the sample as a whole holds those more often. Calls of active or inactive are those of the source. Rule as the data show it: active = growth inhibition above about 70%; inactive = the rest."}
{"assay": "NCI Yeast Anticancer Drug Screen. Data for the sgs1 mgt1 strain (AID 161);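 also: 0% = growth of cultures given vehicle only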", "details": "S. cerevisiae sgs1 mgt1 strain, at 50.0 µM, stronger effect = higher value", "method_in_brief": "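Test agents were incubated with a DNA-repair-mutant yeast strain. Growth was then read and compared against vehicle-treated controls.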"}
{"smiles": "Cc1ccc2ccc(-c3cc4ccccc4s3)nc2c1", "growth inhibition": "-1.5% (inactive)"}
{"smiles": "Cc1nn(C)c(NC(=O)c2ccccc2O)c1SC#N", "growth inhibition": "16.7% (inactive)"}
{"smiles": "O=C(CCC(=O)Nc1cc(Cl)ccc1Cl)CC(=O)c1ccc(Cl)cc1", "growth inhibition": "10.4% (inactive)"}
{"smiles": "C=CCOC(=O)/C=C\\c1ccccc1OC", "growth inhibition": "16.6% (inactive)"}
{"smiles": "CCC(c1ccc(N(CC)CC)cc1[N+](=O)[O-])c1ccc(N(CC)CC)cc1[N+](=O)[O-]", "growth inhibition": "44.5% (inactive)"}
{"smiles": "CCCCCC(Cl)(CC)CCCCC", "growth inhibition": "-16.6% (inactive)"}
{"smiles": "CN(C)c1ccc(N=C2C=CC(=C(C#N)C#N)c3ccccc32)cc1", "growth inhibition": "-14.2% (inactive)"}
{"smiles": "O=c1c2cc([N+](=O)[O-])ccc2[nH]n1Cc1ccccc1Cl", "growth inhibition": "-3.8% (inactive)"}
{"smiles": "CCCCNc1ccc(S(=O)(=O)c2ccc(NCCCC)c([N+](=O)[O-])c2)cc1[N+](=O)[O-]", "growth inhibition": "15.2% (inactive)"}
{"smiles": "O=C1/C(=C/c2ccc(F)cc2)CC/C1=C\\c1ccc(F)cc1", "growth inhibition": "-2.85% (inactive)"}
{"smiles": "COC1CCC(OC)(C(=O)NN)O1", "note": "(stereo not given)", "growth inhibition": "-9.45% (inactive)"}
{"smiles": "CC(C)(C)N(OC(=O)c1ccccc1)C(=O)c1ccccc1", "growth inhibition": "0.4% (inactive)"}
{"smiles": "O=C1NC(=O)C2(CCCC2=Nc2ccc(Br)cc2)C2C=CN(Cc3ccccc3)C=C12", "note": "(stereo not given)", "growth inhibition": "6.3% (inactive)"}
{"smiles": "C=Cc1ccc(S(N)(=O)=O)cc1", "growth inhibition": "-7.55% (inactive)"}
{"smiles": "Cc1cccc(NC(=O)Nc2ccccc2)n1", "growth inhibition": "9.55% (inactive)"}
{"smiles": "CC(C)(CO)[C@@H](O)C(=O)NCCC(=O)O", "growth inhibition": "-10.2% (inactive)"}
{"smiles": "O=S1(=O)C(c2ccc(F)cc2)=C(O)c2cc3ccccc3nc21", "growth inhibition": "27% (inactive)"}
{"smiles": "S=C1NC=CC(S)N1", "note": "(stereo not given)", "growth inhibition": "6.6% (inactive)"}
{"smiles": "COc1ccc(CC(=O)NC(N)=O)cc1", "growth inhibition": "-12.3% (inactive)"}
{"smiles": "OCC1CC=CCC1", "note": "(stereo not given)", "growth inhibition": "-4.35% (inactive)"}
{"smiles": "C=C(C)c1ccc(C(=C)C)cc1", "growth inhibition": "-38.2% (inactive)"}
{"smiles": "Nc1nc2c(C(=O)NCc3cccs3)nnn2c2cccc(Cl)c12", "growth inhibition": "-5.35% (inactive)"}
{"smiles": "CC1(c2cccc[n+]2Cc2ccc(Cl)c(Cl)c2)OCCO1", "growth inhibition": "0.2% (inactive)"}
{"smiles": "CCOc1ccc(C2OCC(C)O2)cc1OC", "note": "(stereo not given)", "growth inhibition": "2.3% (inactive)"}
{"smiles": "COc1cccc(C(N)C(=O)O)c1", "note": "(stereo not given)", "growth inhibition": "-5.25% (inactive)"}
{"smiles": "CC(C)/C=C1\\CCC(CN2CCCC2)C1=O", "note": "(stereo not given)", "growth inhibition": "48.5% (inactive)"}
{"smiles": "CC(=O)N(C)c1ccc(NC(=O)Nc2c(C)cccc2C)cc1", "growth inhibition": "10.7% (inactive)"}
{"smiles": "CC1=CC[P+](Cc2ccccc2)(c2ccccc2)C1", "note": "(stereo not given)", "growth inhibition": "22.2% (inactive)"}
{"smiles": "COc1cc(C(c2ccc(O)c(OC)c2)c2ccc(O)c(OC)c2)ccc1O", "growth inhibition": "34.6% (inactive)"}
{"smiles": "CC(C)(C)CC(C)(C)c1ccc(OCCOc2ccc(S(=O)(=O)O)cc2[N+](=O)[O-])cc1", "growth inhibition": "71.7% (active)"}
{"smiles": "c1ccc(-c2cc(-c3ccccc3)nc(-c3ccccc3)c2)cc1", "growth inhibition": "10.1% (inactive)"}
{"smiles": "COc1cc2oc(-c3ccc(O)cc3)c(OC3OC(C)C(O)C(O)C3O)c(=O)c2c(O)c1OC", "note": "(stereo not given)", "growth inhibition": "-15.6% (inactive)"}
{"smiles": "O=C1C=C(NCCc2ccccc2)c2ccccc2C1=O", "growth inhibition": "16.6% (inactive)"}
{"smiles": "c1cc2c3c(cccc3c1)-c1nc3c(ccc4ccccc43)nc1-2", "growth inhibition": "19.6% (inactive)"}
{"smiles": "COc1cc(OC)c(C(=O)/C=C/c2ccccc2)c(O)c1OC", "growth inhibition": "20.9% (inactive)"}
{"smiles": "O=C(O)[C@H](c1ccccc1)[C@@H](C(=O)O)c1ccccc1", "growth inhibition": "-8.35% (inactive)"}
{"smiles": "Nc1nc(N)nc(-c2ccc([N+](=O)[O-])o2)n1", "growth inhibition": "29.9% (inactive)"}
{"smiles": "COc1ccc(C(CCl)(CCl)c2ccc(OC)cc2)cc1", "growth inhibition": "4.35% (inactive)"}
{"smiles": "Cn1c2ccccc2c(=S)c2c(O)cc3c(c21)C=CC(C)(C)O3", "growth inhibition": "-0.7% (inactive)"}
{"smiles": "NC(=Nc1ccc(S(=O)(=O)Nc2cnccn2)cc1)/N=C(/N)Nc1ccc(Br)cc1", "growth inhibition": "15.7% (inactive)"}
{"assay": "NCI Yeast Anticancer Drug Screen. Data for the cln2 rad14 strain (AID 165);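 also: 0% = growth equal to vehicle treated cultures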", "details": "S. cerevisiae cln2 rad14 strain, at 50.0 µM, stronger effect = higher value", "method_in_brief": "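cln2 rad14 yeast strain; compound exposure; growth inhibition read vs vehicle controls.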"}
{"smiles": "Cc1ccc2ccc(-c3cc4ccccc4s3)nc2c1", "growth inhibition": "-81.8% (inactive)"}
{"smiles": "Cc1nn(C)c(NC(=O)c2ccccc2O)c1SC#N", "growth inhibition": "28.2% (inactive)"}
{"smiles": "O=C(CCC(=O)Nc1cc(Cl)ccc1Cl)CC(=O)c1ccc(Cl)cc1", "growth inhibition": "11% (inactive)"}
{"smiles": "C=CCOC(=O)/C=C\\c1ccccc1OC", "growth inhibition": "-39.9% (inactive)"}
{"smiles": "CCC(c1ccc(N(CC)CC)cc1[N+](=O)[O-])c1ccc(N(CC)CC)cc1[N+](=O)[O-]", "growth inhibition": "36.5% (inactive)"}
{"smiles": "CCCCCC(Cl)(CC)CCCCC", "growth inhibition": "-39.7% (inactive)"}
{"smiles": "CN(C)c1ccc(N=C2C=CC(=C(C#N)C#N)c3ccccc32)cc1", "growth inhibition": "-34% (inactive)"}
{"smiles": "O=c1c2cc([N+](=O)[O-])ccc2[nH]n1Cc1ccccc1Cl", "growth inhibition": "14.9% (inactive)"}
{"smiles": "CCCCNc1ccc(S(=O)(=O)c2ccc(NCCCC)c([N+](=O)[O-])c2)cc1[N+](=O)[O-]", "growth inhibition": "-1.4% (inactive)"}
{"smiles": "O=C1/C(=C/c2ccc(F)cc2)CC/C1=C\\c1ccc(F)cc1", "growth inhibition": "-2.55% (inactive)"}
{"smiles": "COC1CCC(OC)(C(=O)NN)O1", "note": "(stereo not given)", "growth inhibition": "4.3% (inactive)"}
{"smiles": "CC(C)(C)N(OC(=O)c1ccccc1)C(=O)c1ccccc1", "growth inhibition": "5.45% (inactive)"}
{"smiles": "O=C1NC(=O)C2(CCCC2=Nc2ccc(Br)cc2)C2C=CN(Cc3ccccc3)C=C12", "note": "(stereo not given)", "growth inhibition": "2.4% (inactive)"}
{"smiles": "C=Cc1ccc(S(N)(=O)=O)cc1", "growth inhibition": "-16.6% (inactive)"}
{"smiles": "Cc1cccc(NC(=O)Nc2ccccc2)n1", "growth inhibition": "-71.5% (inactive)"}
{"smiles": "CC(C)(CO)[C@@H](O)C(=O)NCCC(=O)O", "growth inhibition": "15.4% (inactive)"}
{"smiles": "O=S1(=O)C(c2ccc(F)cc2)=C(O)c2cc3ccccc3nc21", "growth inhibition": "21.4% (inactive)"}
{"smiles": "S=C1NC=CC(S)N1", "note": "(stereo not given)", "growth inhibition": "10.3% (inactive)"}
{"smiles": "COc1ccc(CC(=O)NC(N)=O)cc1", "growth inhibition": "-9.4% (inactive)"}
{"smiles": "OCC1CC=CCC1", "note": "(stereo not given)", "growth inhibition": "16% (inactive)"}
{"smiles": "C=C(C)c1ccc(C(=C)C)cc1", "growth inhibition": "-3.9% (inactive)"}
{"smiles": "Nc1nc2c(C(=O)NCc3cccs3)nnn2c2cccc(Cl)c12", "growth inhibition": "4.2% (inactive)"}
{"smiles": "CC1(c2cccc[n+]2Cc2ccc(Cl)c(Cl)c2)OCCO1", "growth inhibition": "-18.3% (inactive)"}
{"smiles": "CCOc1ccc(C2OCC(C)O2)cc1OC", "note": "(stereo not given)", "growth inhibition": "10.3% (inactive)"}
{"smiles": "COc1cccc(C(N)C(=O)O)c1", "note": "(stereo not given)", "growth inhibition": "-26.2% (inactive)"}
{"smiles": "CC(C)/C=C1\\CCC(CN2CCCC2)C1=O", "note": "(stereo not given)", "growth inhibition": "44.5% (inactive)"}
{"smiles": "CC(=O)N(C)c1ccc(NC(=O)Nc2c(C)cccc2C)cc1", "growth inhibition": "4.85% (inactive)"}
{"smiles": "CC1=CC[P+](Cc2ccccc2)(c2ccccc2)C1", "note": "(stereo not given)", "growth inhibition": "4.35% (inactive)"}
{"smiles": "COc1cc(C(c2ccc(O)c(OC)c2)c2ccc(O)c(OC)c2)ccc1O", "growth inhibition": "30.1% (inactive)"}
{"smiles": "CC(C)(C)CC(C)(C)c1ccc(OCCOc2ccc(S(=O)(=O)O)cc2[N+](=O)[O-])cc1", "growth inhibition": "1.65% (inactive)"}
{"smiles": "c1ccc(-c2cc(-c3ccccc3)nc(-c3ccccc3)c2)cc1", "growth inhibition": "-33% (inactive)"}
{"smiles": "COc1cc2oc(-c3ccc(O)cc3)c(OC3OC(C)C(O)C(O)C3O)c(=O)c2c(O)c1OC", "note": "(stereo not given)", "growth inhibition": "9.4% (inactive)"}
{"smiles": "O=C1C=C(NCCc2ccccc2)c2ccccc2C1=O", "growth inhibition": "9.15% (inactive)"}
{"smiles": "c1cc2c3c(cccc3c1)-c1nc3c(ccc4ccccc43)nc1-2", "growth inhibition": "11.6% (inactive)"}
{"smiles": "COc1cc(OC)c(C(=O)/C=C/c2ccccc2)c(O)c1OC", "growth inhibition": "-45.2% (inactive)"}
{"smiles": "O=C(O)[C@H](c1ccccc1)[C@@H](C(=O)O)c1ccccc1", "growth inhibition": "-3.35% (inactive)"}
{"smiles": "Nc1nc(N)nc(-c2ccc([N+](=O)[O-])o2)n1", "growth inhibition": "20.8% (inactive)"}
{"smiles": "COc1ccc(C(CCl)(CCl)c2ccc(OC)cc2)cc1", "growth inhibition": "15.3% (inactive)"}
{"smiles": "Cn1c2ccccc2c(=S)c2c(O)cc3c(c21)C=CC(C)(C)O3", "growth inhibition": "22.9% (inactive)"}
{"smiles": "NC(=Nc1ccc(S(=O)(=O)Nc2cnccn2)cc1)/N=C(/N)Nc1ccc(Br)cc1", "growth inhibition": "-4.65% (inactive)"}
